Where “and” joins values, the source holds several entries; their conditions need not be identical. Equal entries are not always repeated. Among all 5,500 compounds or so, about 2,000 (36%) were called active. Roughly 18% stayed inconclusive and do not appear here. Cut-off read from the data, not from the text of the source: active = normalized growth mostly below about 0.91 (no sharp cut-off); inconclusive = no clear call, values can overlap the other calls; inactive = mostly above about 0.92. The list shows a part of the results.
Assay: chemical genetic growth profiling, strain panel (AID 1159580);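 note: tested at 20 µM; growth read once vehicle control cultures reached saturation at 30 °C; 1 = growth at the plate median or of vehicle wells; lower values mean less growth of the strain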
Details: growth OD

Measured: normalized growth

O=C(O)c1cc(=O)c2ccc(Cl)cc2[nH]1
inactive: S. cerevisiae deletion strains, locus YJR043C, strain POL32, hits give low values 1.03 | S. cerevisiae deletion strains, locus YJR075W, strain HOC1, hits give low values 1.02 and 1 | S. cerevisiae deletion strains, locus YKL009W, strain mrt4, hits give low values 0.99 | S. cerevisiae deletion strains, locus YKL068W, hits give low values 0.995 | S. cerevisiae deletion strains, locus YKL085W, strain MDH1 (second series), hits give low values 0.982 | S. cerevisiae deletion strains, locus YKL085W, strain MDH1, hits give low values 0.982 | S. cerevisiae deletion strains, locus YKL160W, strain elf1, hits give low values 1.05 | S. cerevisiae deletion strains, locus YKL190W, strain CNB1, hits give low values 1.01 | S. cerevisiae deletion strains, locus YKR001C, strain vps1, hits give low values 0.998 | S. cerevisiae deletion strains, locus YKR026C, strain gcn3, hits give low values 1.01 | S. cerevisiae deletion strains, locus YKR091W, strain srl3, hits give low values 1.01 | S. cerevisiae deletion strains, locus YLL001W, strain dnm1, hits give low values 1.02 | S. cerevisiae deletion strains, locus YLL026W, hits give low values 1.02 | S. cerevisiae deletion strains, locus YLL041C, strain sdh2, hits give low values 1.03 | S. cerevisiae deletion strains, locus YLR027C, strain aat2, hits give low values 1.03 | S. cerevisiae deletion strains, locus YLR039C, strain RIC1, hits give low values 1.02 | S. cerevisiae deletion strains, locus YLR058C, strain SHM2, hits give low values 1.02 | S. cerevisiae deletion strains, locus YLR102C, strain apc9, hits give low values 0.986 | S. cerevisiae deletion strains, locus YLR221C, strain rsa3, hits give low values 0.988 | S. cerevisiae deletion strains, locus YLR258W, strain gsy2, hits give low values 1.03 | S. cerevisiae deletion strains, locus YLR262C, strain YPT6 (second series), hits give low values 1 | S. cerevisiae deletion strains, locus YLR262C, strain YPT6, hits give low values 1.05 | S. cerevisiae deletion strains, locus YLR268W, strain sec22, hits give low values 0.986 | S. cerevisiae deletion strains, locus YLR320W, strain mms22, hits give low values 1.01 | S. cerevisiae deletion strains, locus YLR330W, strain CHS5, hits give low values 1.01 | S. cerevisiae deletion strains, locus YLR342W, strain FKS1 (second series), hits give low values 0.957 | S. cerevisiae deletion strains, locus YLR342W, strain FKS1, hits give low values 1.02 | S. cerevisiae deletion strains, locus YLR357W, strain rsc2, hits give low values 1.02 | S. cerevisiae deletion strains, locus YLR370C, strain arc18, hits give low values 1.02 | S. cerevisiae deletion strains, locus YLR371W, strain rom2, hits give low values 0.984 | S. cerevisiae deletion strains, locus YLR384C, strain iki3, hits give low values 1.01 | S. cerevisiae deletion strains, locus YLR418C, strain cdc73, hits give low values 0.974 | S. cerevisiae deletion strains, locus YML016C, strain PPZ1, hits give low values 1.02 | S. cerevisiae deletion strains, locus YML032C, strain rad52, hits give low values 0.996 | S. cerevisiae deletion strains, locus YML120C, strain ndi1, hits give low values 1.01 | S. cerevisiae deletion strains, locus YML124C, strain tub3, hits give low values 0.998 | S. cerevisiae deletion strains, locus YMR058W, strain fet3, hits give low values 1.01 | S. cerevisiae deletion strains, locus YMR078C, strain ctf18, hits give low values 0.987 | S. cerevisiae deletion strains, locus YMR125W, strain sto1, hits give low values 1.01 | S. cerevisiae deletion strains, locus YMR129W, hits give low values 1.01 | S. cerevisiae deletion strains, locus YMR205C, strain PFK2, hits give low values 1.03 | S. cerevisiae deletion strains, locus YMR223W, strain ubp8, hits give low values 0.968 | S. cerevisiae deletion strains, locus YMR231W, strain pep5, hits give low values 1.01 | S. cerevisiae deletion strains, locus YMR263W, strain SAP30, hits give low values 1.03 | S. cerevisiae deletion strains, locus YMR307W, strain GAS1, hits give low values 0.978 | S. cerevisiae deletion strains, locus YNL067W, strain RPL9B, hits give low values 1.03 | S. cerevisiae deletion strains, locus YNL071W, strain lat1, hits give low values 1.01 | S. cerevisiae deletion strains, locus YNL128W, strain TEP1, hits give low values 1.03 | S. cerevisiae deletion strains, locus YNL153C, strain GIM3, hits give low values 1.04 | S. cerevisiae deletion strains, locus YNL175C, strain NOP13, hits give low values 1.01 | S. cerevisiae deletion strains, locus YNL197C, strain WHI3, hits give low values 1.02 | S. cerevisiae deletion strains, locus YNL209W, strain ssb2, hits give low values 1.01 | S. cerevisiae deletion strains, locus YNL224C, strain SQS1, hits give low values 1 | S. cerevisiae deletion strains, locus YNL233W, strain BNI4, hits give low values 1.03 | S. cerevisiae deletion strains, locus YNL248C, strain rpa49, hits give low values 1.08 | S. cerevisiae deletion strains, locus YNL250W, strain rad50, hits give low values 0.982 | S. cerevisiae deletion strains, locus YNL271C, strain bni1, hits give low values 0.992 | S. cerevisiae deletion strains, locus YNL298W, strain CLA4, hits give low values 0.999 | S. cerevisiae deletion strains, locus YNL307C, strain MCK1, hits give low values 0.988 | S. cerevisiae deletion strains, locus YNL322C, strain KRE1 (second series), hits give low values 1.06 | S. cerevisiae deletion strains, locus YNL322C, strain KRE1, hits give low values 1.01 and 1.02 | S. cerevisiae deletion strains, locus YNR049C, strain mso1, hits give low values 1 | S. cerevisiae deletion strains, locus YNR052C, strain pop2, hits give low values 0.99 | S. cerevisiae deletion strains, locus YOL006C, strain TOP1, hits give low values 1.11 | S. cerevisiae deletion strains, locus YOL012C, strain htz1 1.2 | S. cerevisiae deletion strains, locus YOL147C, strain pex11, hits give low values 0.994 | S. cerevisiae deletion strains, locus YOR001W, strain rrp6, hits give low values 0.96 | S. cerevisiae deletion strains, locus YOR061W, strain CKA2, hits give low values 1.01 | S. cerevisiae deletion strains, locus YOR069W, strain VPS5, hits give low values 1.01 | S. cerevisiae deletion strains, locus YOR070C, strain gyp1, hits give low values 1.01 | S. cerevisiae deletion strains, locus YOR080W, strain dia2, hits give low values 1 | S. cerevisiae deletion strains, locus YOR083W, strain WHI5 (second series), hits give low values 0.989 | S. cerevisiae deletion strains, locus YOR083W, strain WHI5, hits give low values 1.05 | S. cerevisiae deletion strains, locus YOR106W, strain vam3, hits give low values 1.05 | S. cerevisiae deletion strains, locus YOR136W, strain idh2, hits give low values 0.987 | S. cerevisiae deletion strains, locus YOR144C, strain elg1, hits give low values 0.984 | S. cerevisiae deletion strains, locus YOR184W, strain ser1, hits give low values 0.985 | S. cerevisiae deletion strains, locus YOR265W, strain rbl2, hits give low values 1 | S. cerevisiae deletion strains, locus YOR270C, strain vph1, hits give low values 1.04 | S. cerevisiae deletion strains, locus YOR290C, strain snf2, hits give low values 1.06 | S. cerevisiae deletion strains, locus YOR316C, strain cot1, hits give low values 0.994 | S. cerevisiae deletion strains, locus YPL051W, strain arl3, hits give low values 1.01 | S. cerevisiae deletion strains, locus YPL055C, strain LGE1, hits give low values 1.07 | S. cerevisiae deletion strains, locus YPL078C, strain atp4, hits give low values 1.06 | S. cerevisiae deletion strains, locus YPL106C, strain sse1, hits give low values 1.06 | S. cerevisiae deletion strains, locus YPL240C, strain hsp82, hits give low values 1.02 | S. cerevisiae deletion strains, locus YPL241C, strain CIN2, hits give low values 1.01 | S. cerevisiae deletion strains, locus YPR119W, strain clb2, hits give low values 0.989 | S. cerevisiae deletion strains, locus YPR141C, strain kar3, hits give low values 0.99 | S. cerevisiae deletion strains, locus YPR163C, strain tif3, hits give low values 0.986 | S. cerevisiae deletion strains, locus YPR167C, strain met16, hits give low values 0.989 | S. cerevisiae deletion strains, strain wtn01, hits give low values 0.98 | S. cerevisiae strains, strain wild type, hits give low values 1.02

Reference: PubChem BioAssay AID1159580 (chemical genetic matrix, 2015)
